Test in all cases: NCI-60 one-dose screen, 48 h (100 = growth as untreated, 0 = no growth, -100 = all killed)
What all share (conditions): 10 µM unless noted

Assay [1] has as its system SR leukemia.
Assay [2] relates to RPMI-8226 leukemia.
For assay [3], the system named is OVCAR-8 ovarian.
In assay [4] the test system is OVCAR-5 ovarian.
Assay [5] has as its system OVCAR-4 ovarian.
Assay [6] deals with SK-OV-3 ovarian.
For assay [7], the system named is IGROV1 ovarian.
The test system of assay [8] is OVCAR-3 ovarian.
Assay [9] deals with NCI/ADR-RES ovarian.
The subject of assay [10] is T-47D breast.
The test system of assay [11] is BT-549 breast.
The test system of assay [12] is MDA-MB-435 melanoma.
Assay [13] deals with SW-620 colon.
Assay [14] deals with MCF7 breast.
Assay [15] has as its system HCT-116 colon.
For assay [16], the system named is HCC-2998 colon.
The test system of assay [17] is KM12 colon.
The subject of assay [18] is HS 578T breast.

About 83,000 compounds went through this panel and 20% of them were active in at least one assay; those are over-represented in the sample as a whole.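 In brief: 96-well plates, 48 h treatment, single concentration, percent growth endpoint.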 A number with no mark means an inactive call. The source made the active and inactive calls. The calls were made as follows: active = growth percent below 10; inactive = the rest.

Regarding `CC(=N\N=C(N)N)/C(=N/N=C(N)N)c1ccccc1`, the growth in assay [1] is 89.3%; in [2], 91.7%; in assay [3], 83.1%; in [4], 96.1%; in [5], 79.2%; in assay [6], 102%. For the same molecule, the growth was 91.4% in assay [7]; 97.9% in [8]; 90.2% in assay [9]; 60.8% in assay [10]; 88% in [11]; 103% in assay [12]. The growth was 86.3% in [13]; 18.9% in [14]; 80.4% in [15]; 73.8% in assay [16]; 70.4% in assay [17].

For `CCOC(=O)c1ccc2n1CCCc1cnc(NC(C)=O)nc1-2`, the growth in assay [1] is 101%; in assay [2], 99.1%; in [3], 103%; in assay [4], 94.1%; in [5], 104%; in assay [6], 106%. The growth is 107% in [7]; 107% in assay [8]; 99.6% in assay [18]; 108% in assay [9]; 102% in assay [12]; 106% in assay [13]. In addition, the growth in [14] was 101%; in assay [15], 107%; in assay [16] it was 122%; in assay [17], 109%.

Consider `C/C(=N\Nc1ccc(Cl)cn1)c1ccc2ccccc2n1`, for which the growth in [1] was 5.63% (active); in assay [2], 11.7%; in assay [3], 6.73% (active); in [4], 29.9%; in assay [5], 36.8%; in assay [6] it was 1.69% (active). Further, the growth is 16.6% in assay [7]; 18.2% in assay [8]; 37.7% in assay [18]; -0.464% (active) in assay [9]; 21.6% in [11]; 31.9% in assay [12]. For the same molecule, the growth in assay [14] is 7.14% (active); in assay [15], 6.22% (active); in assay [16], 38.1%; in [17], 20.2%.

`CC(=O)CC(=O)OC/C=C(/C)CCC=C(C)C`: the growth in [1] was 92.2%; in assay [2], 112%; in [3], 103%; in [4], 100%; in [5] it was 113%; in [6] it was 111%. The growth in assay [7] was 116%; in assay [8] it was 110%; in [9], 102%; in assay [10] it was 123%; in [11], 102%; in [12], 114%. The growth in [13] was 105%; in assay [14], 99.6%; in assay [15], 98.9%; in assay [16], 97.2%; in assay [17], 105%.

As for `N=C(N)N=Nc1ccc(NN=C(N)N)c2ccccc12`, the growth was 109% in assay [1]; 110% in assay [2]; 96.2% in assay [3]; 108% in assay [4]; 106% in assay [5]; 88.1% in [6]. Besides, the growth is 107% in [7]; 127% in assay [8]; 110% in assay [9]; 86.3% in [10]; 81.1% in [11]; 115% in [12]. The growth was 103% in assay [13]; 97.4% in [14]; 88.8% in assay [15]; 106% in assay [16]; 109% in assay [17].

Take `CC(=O)OCC(=O)[C@@]1(O)[C@H](C)C[C@H]2[C@@H]3C=C(C)C4=Cc5c(cnn5-c5ccc(F)cc5)C[C@]4(C)[C@H]3[C@@H](O)C[C@@]21C`: the growth in [1] was 0.104% (active); in assay [2], -16.8% (active); in [3], 32.7%; in [4], 16.9%; in assay [5] it was 38.8%; in assay [6] it was 23.9%. Besides, the growth in [7] was 16%; in [8] it was -20% (active); in assay [9] it was 18.6%; in assay [10] it was 42.9%; in assay [11], 54.8%; in assay [12], 23.3%. Besides, the growth in [13] is -70.3% (active); in assay [14] it was 18.9%; in [15] it was 15.7%; in assay [16] it was -35.3% (active); in assay [17] it was -46.7% (active).

For the molecule `COC(=O)[C@H](Cc1cn(C)cn1)NC(=O)[C@@H](NC(=O)Nc1cc(C(F)(F)F)cc(C(F)(F)F)c1)C(C)(C)C`, the growth in assay [1] is -41.3% [100 µM] (active); in [2], -53.8% [100 µM] (active); in assay [3] it was -55.2% [100 µM] (active); in assay [4], 39.7% [100 µM]; in assay [5] it was -71.5% [100 µM] (active); in assay [6] it was -25.6% [100 µM] (active). In addition, the growth in [7] was -63% [100 µM] (active); in assay [8], -99.3% [100 µM] (active); in [9] it was 78.1% [100 µM]; in assay [10], -63.9% [100 µM] (active); in [11] it was -90.4% [100 µM] (active); in assay [12] it was -89.3% [100 µM] (active). For the same molecule, the growth in assay [13] was -46.4% [100 µM] (active); in assay [14], -59.2% [100 µM] (active); in assay [15], -91.5% [100 µM] (active); in assay [16] it was -94.2% [100 µM] (active); in assay [17], -88.7% [100 µM] (active).

On to `O=C(Nc1cccc2[nH]c(C(F)(F)F)nc12)c1ccc(F)cc1`, for which the growth is 76.3% in assay [1]; 30.4% in [2]; 90.1% in assay [3]; 99.6% in [4]; 80.3% in assay [5]; 98.8% in [6]. The growth is 85.8% in assay [7]; 66% in assay [8]; 77.3% in [18]; 92.1% in [9]; 87.5% in [11]; 87.2% in [12]. Besides, the growth was 91.5% in assay [13]; 83.8% in assay [14]; 84.4% in assay [15]; 115% in assay [16]; 73.1% in assay [17].

`CCCCCCC(C)N(CC(C)(C)O)C(=O)c1ccc([N+](=O)[O-])cc1` (stereo not drawn): the growth was 89.5% in assay [1]; 96% in [2]; 101% in assay [3]; 106% in assay [4]; 108% in assay [5]; 96.3% in assay [6]. The growth in assay [7] was 88.1%; in assay [8], 113%; in [9], 85.7%; in assay [10] it was 88.2%; in assay [11] it was 99%; in assay [12], 104%. The growth in assay [13] was 95.8%; in assay [14], 97.6%; in assay [15], 91.3%; in assay [16] it was 115%; in assay [17], 103%.

On to `C/C(=N\Nc1cccc(Cl)n1)c1ccccn1`, for which the growth in assay [1] was 6.31% (active); in [2], 20.8%; in assay [3], 20.2%; in [4], 23.5%; in assay [5], 10.5%; in assay [6], 22.5%. In addition, the growth was 17% in assay [7]; 26.7% in assay [8]; 58.9% in assay [18]; 0.96% (active) in [9]; 31.3% in assay [12]; 32.5% in assay [13]. In addition, the growth is 10.1% in assay [14], 10% in assay [15], 32.6% in assay [16] and 25.8% in assay [17].

As to `C=CCNCCC#N`, the growth in [1] was 89.7%; in assay [2], 101%; in assay [3], 96.8%; in [4], 108%; in assay [5], 106%; in [6], 103%. Moreover, the growth is 108% in assay [7]; 114% in [8]; 117% in [9]; 96.3% in assay [10]; 105% in [11]; 109% in [12]. The growth was 110% in assay [13]; 99.5% in assay [14]; 100% in assay [15]; 116% in [16]; 115% in assay [17].

On to `CCC(C)CC(N)O` (stereo not drawn), for which the growth in assay [1] was 105%; in [2], 111%; in assay [3], 107%; in assay [4], 99.9%; in [5] it was 109%; in assay [6], 111%. Further, the growth is 118% in [7]; 110% in assay [8]; 109% in assay [9]; 137% in assay [10]; 108% in assay [11]; 104% in [12]. Besides, the growth in assay [13] is 108%; in [14], 101%; in assay [15] it was 111%; in assay [16] it was 112%; in [17] it was 102%.

As for `c1cc[c]([Bi]([c]2ccccc2)[c]2ccccc2)cc1`, the growth was 102% in assay [1]; 91% in assay [2]; 101% in assay [3]; 99.3% in assay [4]; 89.3% in assay [5]; 111% in assay [6]. Besides, the growth is 107% in [7]; 105% in assay [8]; 100% in assay [18]; 98% in assay [9]; 90.4% in assay [12]; 92.9% in assay [13]. Besides, the growth in assay [14] is 97.5%; in assay [15], 104%; in [16], 96.5%; in assay [17] it was 97.1%.

For the molecule `CCOC1=C(Cl)C(=O)C(OCC)=C(Cl)C1=O`, the growth in assay [1] is 87.7%; in [2], 105%; in assay [3], 104%; in [4], 110%; in assay [5], 105%; in assay [6], 93.5%. Further, the growth in assay [7] was 99.1%; in assay [8], 105%; in assay [9] it was 100%; in assay [10], 93.5%; in assay [12], 100%; in assay [13] it was 110%. Besides, the growth in [14] was 99.5%; in assay [15], 113%; in assay [16] it was 91.2%; in assay [17] it was 98.3%.

The values above are taken from PubChem BioAssay (NCI).
